Experimental findings from PubChem BioAssay AID1441 (NMMLSC, 2008) are described below.

About 830 (0.38%) of roughly 220,000 compounds were called active. This excerpt belongs to a sample that is enriched for actives. A number with no mark means an inactive call. The rule behind the calls is not given here.

In this assay the target is Regulator of G-protein signaling 16 (Homo sapiens) + Guanine nucleotide-binding protein G(o) subunit alpha (Homo sapiens) (UniProt O15492+P09471). The assay is described as follows: RGS16-Galphao interaction inhibitors and enhancers – biochemical, human proteins, multiplexed bead flow cytometry, primary screen (AID 1441).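 Note: Galphao activated by GDP with aluminum fluoride before binding.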 Conditions: bead-based flow cytometry RGS16-Galphao binding, fluorescence; at 10 µM; actives lie on both sides.
Sequence of Regulator of G-protein signaling 16 (Homo sapiens) + Guanine nucleotide-binding protein G(o) subunit alpha (Homo sapiens) (O15492 whole entry, looked up): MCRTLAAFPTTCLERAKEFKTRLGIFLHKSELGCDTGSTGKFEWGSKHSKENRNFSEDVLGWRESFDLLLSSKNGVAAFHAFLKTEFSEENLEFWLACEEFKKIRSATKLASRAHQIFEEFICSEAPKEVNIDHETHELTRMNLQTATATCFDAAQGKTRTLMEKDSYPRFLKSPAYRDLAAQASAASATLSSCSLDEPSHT
Sequence of Regulator of G-protein signaling 16 (Homo sapiens) + Guanine nucleotide-binding protein G(o) subunit alpha (Homo sapiens) (P09471 whole entry, looked up): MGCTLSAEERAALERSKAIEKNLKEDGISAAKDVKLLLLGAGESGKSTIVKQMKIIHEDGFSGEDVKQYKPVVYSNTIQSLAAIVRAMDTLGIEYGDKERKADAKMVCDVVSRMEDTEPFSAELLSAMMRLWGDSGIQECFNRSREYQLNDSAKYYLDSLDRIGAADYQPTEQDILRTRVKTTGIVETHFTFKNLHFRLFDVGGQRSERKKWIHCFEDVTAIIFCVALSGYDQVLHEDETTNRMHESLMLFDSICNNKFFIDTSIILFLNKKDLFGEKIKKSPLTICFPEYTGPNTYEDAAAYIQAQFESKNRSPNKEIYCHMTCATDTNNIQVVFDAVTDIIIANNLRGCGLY
In the case of `COc1ccc2c(c1)C(=C(C#N)C#N)C(=O)N2CCc1ccccc1`, the binding response (% of control) was 113%.
As to `COc1ccc(OC)c(-n2c(-c3ccn[nH]3)n[nH]c2=S)c1`, the binding response (% of control) was 102%.
For the compound `COc1ccccc1-n1cn[nH]c1=S`, the binding response (% of control) is 102%.
For the compound `O=C1C2C3C=CC(C3)C2C(=O)N1c1ccc(S(=O)(=O)Nc2nccs2)cc1` (stereo unspecified), the binding response (% of control) was 93.2%.
As to `Cc1ccc(Cn2c(SCC(=O)N/N=C/c3ccccc3OCC(=O)O)nc3ccccc32)cc1`, the binding response (% of control) was 99.5%.
For `COc1cc(/C=C/C(=O)N2c3ccccc3Sc3ccc(C(F)(F)F)cc32)cc(OC)c1OC`, the binding response (% of control) was 97%.
For `O=S(=O)(NN=C1CCCCCCC1)c1ccc(Br)cc1`, the binding response (% of control) was 106%.
Then `COc1ccc(S(=O)(=O)N(C)C)cc1NC(=O)CSc1ncccn1`, with 101%; and `COc1cccc(C(=O)NNC(=O)c2ccccc2Br)c1`, with 105%.
On to `CC(=O)N(CN1C(=O)C2C3C=CC(C3)C2C1=O)c1cccc(Cl)c1` (stereo unspecified), for which the binding response (% of control) is 104%.
The value for `COc1ccc(-c2nn(-c3ccccc3)cc2C(=O)Nc2nccs2)cc1OC` was 24.6% (active).
For `CC(=O)Nc1ccc(/C=N/Nc2ccc(C(=O)c3c(C)cc4ccccn34)cc2[N+](=O)[O-])cc1`, the binding response (% of control) was 89.3%.
As to `COc1ccc2c(c1)CC[C@@H]1[C@@H]2CC[C@]2(C)C(=O)CC[C@@H]12`, the binding response (% of control) is 101%.
Consider `NC(=O)CC(NC(=O)Cc1cccc2ccccc12)c1ccc(NCc2cc(F)ccc2F)c([N+](=O)[O-])c1` (stereo unspecified), for which the binding response (% of control) is 100%.
On to `O=C(NCc1ccccc1)c1ccc(CNc2c(N3CCCC3)c(=O)c2=O)cc1`, for which the binding response (% of control) was 102%.
For the compound `O=C(OCC(=O)N1CCN(C(=O)c2ccco2)CC1)c1ccccc1Cc1ccccc1`, the binding response (% of control) is 82.8%.
As for `COc1ccc(/C(O)=C2\C(=O)C(=O)N(Cc3ccco3)C2c2ccc(OC)cc2OC)cc1` (stereo unspecified), the binding response (% of control) is 97.2%.
`CCCn1nnnc1NC(=O)COc1ccc(Cl)cc1C`: the binding response (% of control) was 2.27% (active).
For `O=C(NCc1ccc(F)cc1)C1CCC(CNc2c(N3CCOCC3)c(=O)c2=O)CC1` (stereo unspecified), the binding response (% of control) is 3.97% (active).
On to `COc1cc(C(=O)Nc2cc(C(F)(F)F)ccc2N2CCOCC2)ccc1O`, for which the binding response (% of control) is 9.57% (active).
As to `CCCn1c(C)cc(C(=O)COC(=O)c2c(C)nn(-c3ccccc3)c2C)c1C`, the binding response (% of control) is -33.9% (active).
As to `Cc1cc(C(=O)OCC(=O)Nc2nccs2)c2ccccc2n1`, the binding response (% of control) was 99%.
As for `COc1ccccc1N(C)S(=O)(=O)c1ccc(C(=O)NC2CCCCCC2)cc1`, the binding response (% of control) was 102%.
Turning to `C/C=C/C(=O)OCC(=O)Nc1ccc(F)cc1Cl`, the binding response (% of control) is 104%.
Then `CCN1CCN(C(=O)/C=C\C(=O)O)CC1`, with 101%; and `O=C(Cc1c[nH]c2ccccc12)OCCOC(=O)Cc1c[nH]c2ccccc12`, with 97.3%; and `O=C(NCCCn1ccnc1)C(=O)NCC1OCCN1S(=O)(=O)c1cc(F)ccc1F` (stereo unspecified), with 105%.
As for `Cn1c(=O)c2c(nc(SCC(=O)Nc3ccccc3N3CCCCC3)n2C)n(C)c1=O`, the binding response (% of control) is 117%.
With `COc1ccc(Cl)cc1C(=O)NNC(=O)c1nc2nc(C)cc(C)n2n1`, the binding response (% of control) was 95.3%.
The value for `COc1ccc(CCNC(=O)C(=O)Nc2ccc3nc4n(c(=O)c3c2)CCCCC4)cc1OC` was 105%; that for `Cc1ccccc1NC(=S)N(CCCN1CCOCC1)Cc1cccs1` was 181% [activator] (active); that for `CC(C)CC(=O)Nc1cc(C(F)(F)F)ccc1N1CCOCC1` was 101%.
The value for `COc1ccc(-c2ccc(CNCCCN3CCOCC3)o2)cc1Cl` was 98.4%; that for `CN1C=CC=C/C1=C1\SC(=S)N(Cc2ccccc2)C1=O` was 100%.
As for `COC(=O)c1ccccc1NC(=S)NC(=O)c1ccccc1F`, the binding response (% of control) is 101%.
For the compound `COc1cccc(C2Nc3cccc4cccc(c34)N2)c1`, the binding response (% of control) was 106%.
`NS(=O)(=O)c1cccc(NC(=O)CSc2nc3ccccc3n2-c2ccccc2)c1`: the binding response (% of control) was 105%.
The value for `S=c1[nH]nc(-c2cc(-c3ccccc3)n[nH]2)n1/N=C/c1c2ccccc2cc2ccccc12` was 97.7%.
For `COc1ccc(-c2nn(-c3ccccc3)cc2/C=N/Nc2ccccn2)cc1OC`, the binding response (% of control) is 112%.
Then `CN(C(=O)COC(=O)c1cc(-c2ccco2)nc2ccccc12)C1CCS(=O)(=O)C1` (stereo unspecified), with 89.7%; and `Cc1cc(C)cc(C(=O)N2CCN=C2SCc2ccc([N+](=O)[O-])cc2)c1`, with 96.2%.
`CCN1CCN(C(=O)CCN2C(=O)c3ccccc3C2=O)CC1`: the binding response (% of control) was 93.9%.
Then `CCOc1cc(CNCc2ccccn2)ccc1OCC(=O)NC(C)(C)C`, with 103%; and `Fc1cc(F)c2nc(Nc3nc4c(F)cccc4s3)sc2c1`, with 192% [activator] (active); and `Oc1ccc2ccccc2c1N=Nc1nccs1`, with 99.9%.
`CC(=O)Nc1ccc(OCCC[n+]2cccc(C(=O)[O-])c2)cc1`: the binding response (% of control) is 97.8%.
In the case of `CCC(=O)Nc1c(S(=O)(=O)c2ccccc2)c2nc3ccccc3nc2n1Cc1ccccc1`, the binding response (% of control) is 13.9% (active).
The value for `O=C(CSc1cccc[n+]1[O-])c1ccc(-c2ccccc2)cc1` was 104%; that for `O=C(Nc1ccc(Cl)cc1)/C(=C1\CCCN1)[N+](=O)[O-]` was 97.8%; that for `CCCC[C@@H]1CN=C(N)N1CCc1cc(C(F)(F)F)cc(C(F)(F)F)c1` was 100%.
Then `O=[N+]([O-])C(=c1ccc2c(c1)N1C3=C(CCCC3)CC3CCCCC31N=2)[N+](=O)[O-]` (stereo unspecified), with 20.9% (active).
For `Nc1ccc(C(=O)OCC(=O)NC2CCS(=O)(=O)C2)cc1[N+](=O)[O-]` (stereo unspecified), the binding response (% of control) was -10.3% (active).
On to `C/C(=N\NC(=O)c1cccnc1)c1ccc(-c2ccccc2)cc1`, for which the binding response (% of control) was 95.2%.
Consider `Cc1cc(C(=O)N/N=C/c2cc([N+](=O)[O-])cc(C)c2O)n[nH]1`, for which the binding response (% of control) is 78.3%.
Turning to `COC(=O)c1ccccc1OCC(=O)N1CCN(c2ccc(Cl)cc2)CC1`, the binding response (% of control) was 461% [activator] (active).
For `Cc1cc(C)cc(N(CC(=O)Nc2c(C)n(C)n(-c3ccccc3)c2=O)S(C)(=O)=O)c1`, the binding response (% of control) is -28.4% (active).
Regarding `COc1ccc(NS(=O)(=O)c2ccc(NC(=S)NC(=O)CC(C)C)cc2)cc1`, the binding response (% of control) is 98.4%.
With `NC(=O)c1c(Nc2nc3c(F)cccc3s2)sc2c1CCCC2`, the binding response (% of control) is 95%.
Consider `COC(=O)c1ccc(/C=N\n2c(C)nnc2C)cc1`, for which the binding response (% of control) is 82.2%.
For the compound `O=C(Nc1ccc(S(=O)(=O)Nc2nccs2)cc1)c1cc(=O)[nH]c2ccccc12`, the binding response (% of control) is 100%.
On to `COC(c1ccccc1)c1nnc(CCC(=O)N2CCN(CCOc3ccccc3)CC2)o1` (stereo unspecified), for which the binding response (% of control) is 101%.
